# The list is not random: actives were taken first. Their share in the collection is about 2.8%.
# Calpain2 inh – calpain II (pig) inhibition | purified calpain II, fluorogenic peptide substrate, 30 min | inhibition, % at 16 µM | actives 0.37% (n = 220,000) | AID 1236;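 active = inhibition above about 50%, limit read from the data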
# Mcl1-Bid inh – disrupts binding of human Mcl-1 to Bid peptide; Q07820; TR-FRET Mcl-1/Bid-Dy647 peptide binding, 1536-well; inhibition, % at 21.7 µM; actives 0.97% (n = 220,000); AID 1021;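 active = compounds that cut the binding signal by more than half at the single screening dose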;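 also: His-tagged Mcl-1 with europium anti-His antibody binding Bid BH3 peptide; 0% = Mcl-1 plus peptide wells and 100% = peptide-only wells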
# Target sequence (Q07820 whole entry, looked up): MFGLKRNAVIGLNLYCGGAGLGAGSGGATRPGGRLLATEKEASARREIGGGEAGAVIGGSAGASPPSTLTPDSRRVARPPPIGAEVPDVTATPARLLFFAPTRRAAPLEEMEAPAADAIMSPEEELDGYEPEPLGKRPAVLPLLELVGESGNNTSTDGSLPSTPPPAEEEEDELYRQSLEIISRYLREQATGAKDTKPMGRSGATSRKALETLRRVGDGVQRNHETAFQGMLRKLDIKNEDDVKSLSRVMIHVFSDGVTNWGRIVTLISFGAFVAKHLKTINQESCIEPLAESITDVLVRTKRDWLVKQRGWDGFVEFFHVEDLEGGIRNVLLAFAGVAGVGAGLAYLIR
# Bim-Mcl-1 – human Bim-Mcl-1 interaction inhibition. Q07820. inhibition, % at 10 µM. AID 1009. actives 0.1% (n = 190,000). Bead-based flow cytometry, Bim peptide-Mcl-1 binding; in the data active = inhibition above about 40%;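 also: 0% = no compound tracer wells and 100% = peptide blocker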
# TNF death inh – blocks TNF-alpha induced death of Jurkat FADD-/- cells | actives 0.068% (n = 220,000) | activation (protection from cell death), % at 10 µM | Jurkat FADD-/- TNF necroptosis rescue, ATP luminescence, 24 h; 0 = TNF only, 100 = no-TNF cells | AID 463075;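 active = activation, meaning protection from cell death, of at least 50% relative to plate controls; inactive = activation below 50%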;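 also: necroptosis triggered by 40 ng/mL TNF-alpha added together with compound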
# zVAD death inh – L929 zVAD cell death inhibition; L929 zVAD necroptosis rescue, ATP luminescence, 24 h; with zVAD 60 µM; viability rescue, % at 10 µM; actives 0.38% (n = 220,000); AID 1377;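 active = activation, scaled between plate controls, above about 75%, limit read from the data; inactive = activation under that limit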;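 also: 0% = zVAD with DMSO and 100% = DMSO alone without zVAD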
# Mcl1 Noxa PPI – disrupts binding of human Mcl-1 to Noxa peptide; AID 1022; Q07820; inhibition, % at 21.7 µM; TR-FRET Mcl-1/Noxa peptide binding, 2 h; actives 1.5% (n = 220,000);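 active = compounds that cut the protein-peptide binding signal by more than 50% relative to plate controls in a single-dose test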;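 also: His-tagged Mcl-1 with rhodamine Noxa BH3 peptide and terbium anti-His antibody; 0% = Mcl-1 plus Noxa peptide wells and 100% = peptide-only wells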
# Active calls of the source: *; i = inactive; nt = no result shown.
SMILES,Calpain2 inh,Mcl1-Bid inh,Bim-Mcl-1,TNF death inh,zVAD death inh,Mcl1 Noxa PPI
CN(C)S(=O)(=O)c1cccc(NC(=O)COC(=O)c2cc3ccccc3oc2=O)c1,10.8,80.3*,nt,0.3,0.4,23.7
COc1ccc(-c2nnc(-c3ccc(Br)o3)o2)cc1OC,-40.9,-1.6,-4.0,-0.2,3.4,8.0
Cc1ccc(/C=C2/SC(=O)NC2=S)o1,-5.2,-55.1,0.0,-1.8,0.2,77.1*
CCN(c1ccc(NC(=O)COC(=O)c2cc3ccccc3oc2=O)cc1)C(C)C,10.4,-24.9,-3.0,1.7,1.9,85.7*
CSc1ccc(/C=C(\C(=O)O)c2ccc(S(=O)(=O)N3CCCCC3)s2)cc1,-15.2,0.7,8.0,1.1,-0.1,14.4
Cc1ccc(C)c(C(=O)CCC(=O)NCc2ccc(Cl)cc2)c1,-5.3,-9.1,-1.0,0.5,1.6,-3.8
COc1ccc2c(c1OC)C(=O)N1N=C(c3ccc(O)cc3)CC21 (centres undefined),14.0,-8.3,-3.0,-4.1,-0.3,17.4
Cc1cc(=O)oc2cc(OCC(=O)OC(C)C(=O)NC3CCCC3)ccc12 (centres undefined),-53.9,-10.8,-2.0,-0.3,-0.8,9.2
COc1cc(/C=C2\SC(N)=NC2=O)ccc1OCC(=O)Nc1ccc(C)cc1,6.6,61.3*,-1.0,-6.4,10.6,5.0
NS(=O)(=O)c1ccc(N/C=C\C(=O)c2ccc3ccccc3c2)cc1,-96.4,54.4*,-2.0,0.3,1.3,31.4
O=C(CN1CCN(c2ccc(O)cc2)CC1)Nc1cc([N+](=O)[O-])ccc1Cl,0.5,-2.5,2.0,0.7,-0.2,99.0*
Cc1nc2ccc(C(=O)N3c4ccccc4CC3C)cc2s1 (centres undefined),35.8,-27.1,0.0,-4.8,2.6,12.0
COc1ccc(-c2cc(-c3ccc(OC)cc3)nc(-c3ccc4c(c3)NC(=O)CO4)c2)cc1,-125.6,-13.2,0.0,-1.8,0.0,-5.6
CC(=O)NC(c1cccs1)c1cc([N+](=O)[O-])c2cccnc2c1O (centres undefined),-29.2,25.2,0.0,-6.2,0.9,54.5*
O=C(O)c1ccc(N=Nc2c(O)[nH]c3cc(Cl)ccc23)cc1,4.7,-57.6,nt,1.5,71.7,61.9*
COc1ccc(NC(C)C(=O)Nc2ccc(C(C)(C)C)cc2)cc1Cl (centres undefined),44.4,3.0,0.0,2.3,1.0,10.2
CC1(C)CC(=O)C=C(NCc2ccccc2)C1,11.8,-2.1,0.0,3.0,0.1,10.7
Cc1cc(C(=O)COC(=O)c2ccccc2Br)c(C)n1CC1CCCO1 (centres undefined),7.3,-51.6,nt,-1.0,0.7,5.8
O=C(NNc1c2ccccc2nc2ccccc12)c1ccccc1O,-5.1,22.9,-18.0,0.0,2.2,63.6*
CC1CCN(Cc2cnc(Cl)s2)CC1,51.0*,5.1,-3.0,-1.8,0.0,-2.2
CCOC(=O)c1cn(CC)c2ccc(S(=O)(=O)N3CC(C)CC(C)C3)cc2c1=O (centres undefined),5.4,53.9*,0.0,-0.9,-0.1,7.8
CCOC(=O)COc1ccc(C(=O)NC2CCCCC2)cc1,-4.1,-5.8,2.0,-1.2,0.2,9.0
CC1(C)CC(=O)C(C=NCCN2CCN(C3CC(=O)N(c4ccc(Br)cc4)C3=O)CC2)=C(O)C1 (centres undefined),26.9,-12.2,-3.0,0.9,2.2,-21.9
CC(C)(C)c1ccc(CN2N=Nc3ccccc3S2(=O)=O)cc1,-2.6,19.9,-3.0,-8.6,0.5,77.4*
CCC(=O)Nc1cc(C(=O)OC(C(=O)c2ccc(C)c(C)c2)c2ccccc2)ccc1C (centres undefined),-1.3,-2.9,0.0,-6.1,-0.2,-4.2
O=C(CN1CCOCC1)Nc1ccc(Oc2ccc(NC(=O)CN3CCOCC3)cc2)cc1,-5.4,-37.3,-2.0,-0.3,-0.2,6.1
CCOC(=O)C1CCN(c2nc(N)c3c(N)nc(SCC(=O)O)cc3c2C#N)CC1,-324.1,-30.4,nt,-8.2,2.0,77.2*
CCn1c2ccccc2c2cc(NC(=O)COC(=O)c3cc(Cl)c(N)cc3OC)ccc21,-59.5,-56.5,nt,-1.9,1.5,23.7
O=C1[C@H]2[C@@H](C(=O)N1c1cc(Cl)cc(Cl)c1)[C@]1(C(=O)Nc3ccccc31)N1CCC[C@@H]21,-32.0,-9.8,-3.0,0.0,0.6,20.6
O=C(COC(=O)CCc1ccccc1)NC12CC3CC(CC(C3)C1)C2,50.1*,9.5,-1.0,-1.2,-0.4,-6.8

# High-throughput results from PubChem BioAssay.
